This is part of a sample that, as a whole, favours compounds with a hit. Of some 79,000 tested, about 15% had one in any assay. A number with no mark means an inactive call. The source made the active and inactive calls. Cut-off read from the data, not from the text of the source: active = growth inhibition above about 70%; inactive = the rest.
Assay: NCI Yeast Anticancer Drug Screen. Data for the cln2 rad14 strain (AID 165);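 note: 0% = growth equal to vehicle treated cultures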
Conditions: S. cerevisiae cln2 rad14 strain, at 5.0 µM (retest, dose inferred, filed as 0.5), hits give high values
Summary of the method: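 Relative to vehicle controls, growth inhibition of compound-treated cln2 rad14 yeast was recorded.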

Structure (SMILES) | growth inhibition
O=C(O)CCCCCCCCCCOc1ccc(Cl)cc1Cl | 1%
C=C(CN1CCCC1)C(=O)c1ccc(OC)cc1 | 31%
CNC(=O)OCc1c(COC(=O)NC)c(-c2ccc(OC)cc2)n2c1CCC2 | 38%
CCCCC(=S)N1CCN(c2ccccc2)CC1 | -1%
CCN(CC)C(=S)N/N=C/c1cc(OC)ccc1O | -6%
COc1ccc2c(c1)CN1C(CCC3c4ccccc4NC31)C2 (stereo not given) | 26%
CCCCC(=O)N/N=C(\C)[C@]1(O)Cc2c(O)c3c(c(O)c2[C@@H](OC2CC(N)C(O)C(C)O2)C1)C(=O)c1c(OC)cccc1C3=O (stereo not given in full) | 8%
C=C1C(=O)C23OC2C1CCC(=O)C1(C)CC[C@H](OC(C)=O)C(C)(C)[C@H]1CC3O (stereo not given in full) | 71% (active)
Cc1nc(N)sc1N=Nc1ccc(Cl)cc1Cl | 2%
O=C(O)c1cc2c3ccccc3sc2c2ccccc12 | -3%
COc1ccc2c(c1)C(Br)CCC(Br)C2=O (stereo not given) | 13%
Cc1cc(OCCl)ccc1[N+](=O)[O-] | -1%
COC(=O)c1nnc(C(=O)OC)c2c1[nH]c1ccccc12 | -2%
O=S(Nc1ccccc1Br)c1ccccc1 (stereo not given) | 1%
Cc1c2c(c(C)c3c1OC(C)(C)CC3)OC(C)(C)CC2 | -6%
O=c1cc(CSc2ccc(Cl)cc2)occ1O | 7%
Cc1ccc2c(c1)[n+]([O-])c(N)n[n+]2[O-] | 11%
CC(=O)c1c2c(cc3c1CC1(C3)Cc3cc4c(c(C(=O)O)c3C1)CCC4)CCC2 (stereo not given) | 70% (active)
CCCCCCCCCCC(NC(C)=O)(C(=O)OCC)C(=O)OCC | -5%
Cc1nc2c(cnn2C)cc1CCc1ccccc1 | 12%

Structure (SMILES) | growth inhibition
CCc1cccc(C)c1NC(=O)C(=O)CC(=O)c1ccccc1Cl | -6%
COc1nc(N)c(N=O)c(OCc2ccccc2)n1 | 55%
O=C1O/C(=C2\OC(=O)c3ccccc32)c2ccccc21 | 1%
Cc1ccc(O)c(C(C)(C)c2ccccc2)c1 | -6%
CCOC(=O)NN(C(=O)OCC)c1ccc(N=Nc2ccc(OC)cc2)n1C | 29%
S=C(NCc1ccccc1)[S][Sb]([S]C(=S)NCc1ccccc1)[c]1ccccc1 | -6%
O=CCCCc1cc2c(cc1Br)CCC2 | 10%
CCC(C)CNCCCCCNc1cc(OC)cc2cccnc12 (stereo not given) | 47%
CNC(=O)NC(c1cc(OC)c(OC)c(OC)c1)c1cc2c(cc1O)OCO2 (stereo not given) | -28%
CCCCCCCSCc1nc2ccccc2c(C)[n+]1[O-] | -3%
Cc1[nH]c(=O)[nH]c(=O)c1CN(C)Cc1cc(Cl)cc(Cl)c1O | -3%
O=C(N/C(=C\c1cccc([N+](=O)[O-])c1)c1nc2ccccc2s1)c1ccccc1 | 12%
CC1NS(=O)(=O)N(C)C1=O (stereo not given) | 0%
Cc1csc2[n+]1C(=O)/C(=C\c1ccc([N+](=O)[O-])cc1)S2 | 7%
CC(C)c1ccc2c(c1)CCC1C(C)(C(=O)O)CCCC21C (stereo not given) | 8%
COc1ncnc2nc(SC)[nH]c12 | 0%
CCN(CC)C(=O)CCCCC(=O)OC(C)C | -7%
CC(=O)O/N=C1/CCC2C3CC=C4CC(OC(C)=O)CCC4(C)C3CCC12C (stereo not given) | -1%
Clc1ccc(CNc2ccc(Br)cc2)cc1 | -9%
Cc1cnc(C#N)c(C#N)n1 | 0%
